Laboratory results taken from PubChem BioAssay AID1159580 (chemical genetic matrix, 2015).
The whole screen tested about 5,500 compounds, of which about 2,000 (36%) were called active. Inconclusive results (about 18%) are left out. Rule as the data show it: active = normalized growth mostly below about 0.91 (no sharp cut-off); inconclusive = no clear call, values can overlap the other calls; inactive = mostly above about 0.92. Some of the results follow.

Experiment: chemical genetic growth profiling, strain panel (AID 1159580);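 also: tested at 20 µM; growth read once vehicle control cultures reached saturation at 30 °C; 1 = growth at the plate median or of vehicle wells; lower values mean less growth of the strain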
Conditions: growth OD

Measured: normalized growth

CN(C)CC/C=C1/c2ccccc2COc2ccccc21
inactive: S. cerevisiae deletion strains, locus YKL068W, active compounds read low 1.02 | S. cerevisiae deletion strains, locus YKL085W, strain MDH1 (second series), active compounds read low 1 | S. cerevisiae deletion strains, locus YKL085W, strain MDH1, active compounds read low 1 | S. cerevisiae deletion strains, locus YKL160W, strain elf1, active compounds read low 1.01 | S. cerevisiae deletion strains, locus YKL190W, strain CNB1, active compounds read low 1.02 | S. cerevisiae deletion strains, locus YKR001C, strain vps1, active compounds read low 1 | S. cerevisiae deletion strains, locus YKR026C, strain gcn3, active compounds read low 1.03 | S. cerevisiae deletion strains, locus YKR091W, strain srl3, active compounds read low 1.02 | S. cerevisiae deletion strains, locus YLL001W, strain dnm1, active compounds read low 1.01 | S. cerevisiae deletion strains, locus YLL026W, active compounds read low 1.02 | S. cerevisiae deletion strains, locus YLL041C, strain sdh2, active compounds read low 1.03 | S. cerevisiae deletion strains, locus YLR027C, strain aat2, active compounds read low 1.02 | S. cerevisiae deletion strains, locus YLR039C, strain RIC1, active compounds read low 1.15 | S. cerevisiae deletion strains, locus YLR058C, strain SHM2, active compounds read low 1.01 | S. cerevisiae deletion strains, locus YLR102C, strain apc9, active compounds read low 1.01 | S. cerevisiae deletion strains, locus YLR113W, strain HOG1, active compounds read low 1.09 | S. cerevisiae deletion strains, locus YLR221C, strain rsa3, active compounds read low 1.01 | S. cerevisiae deletion strains, locus YLR258W, strain gsy2, active compounds read low 1.02 | S. cerevisiae deletion strains, locus YLR262C, strain YPT6 (second series), active compounds read low 1.09 | S. cerevisiae deletion strains, locus YLR262C, strain YPT6, active compounds read low 1.14 | S. cerevisiae deletion strains, locus YLR268W, strain sec22, active compounds read low 1.02 | S. cerevisiae deletion strains, locus YLR320W, strain mms22, active compounds read low 1.01 | S. cerevisiae deletion strains, locus YLR330W, strain CHS5, active compounds read low 1.01 | S. cerevisiae deletion strains, locus YLR342W, strain FKS1 (second series), active compounds read low 1 | S. cerevisiae deletion strains, locus YLR342W, strain FKS1, active compounds read low 1.01 | S. cerevisiae deletion strains, locus YLR357W, strain rsc2, active compounds read low 1.02 | S. cerevisiae deletion strains, locus YLR370C, strain arc18, active compounds read low 1.02 | S. cerevisiae deletion strains, locus YLR371W, strain rom2, active compounds read low 1.01 | S. cerevisiae deletion strains, locus YLR384C, strain iki3, active compounds read low 1.03 | S. cerevisiae deletion strains, locus YLR418C, strain cdc73, active compounds read low 0.996 | S. cerevisiae deletion strains, locus YML016C, strain PPZ1, active compounds read low 1 | S. cerevisiae deletion strains, locus YML032C, strain rad52, active compounds read low 1.02 | S. cerevisiae deletion strains, locus YML120C, strain ndi1, active compounds read low 1.04 | S. cerevisiae deletion strains, locus YML124C, strain tub3, active compounds read low 1.02 | S. cerevisiae deletion strains, locus YMR058W, strain fet3, active compounds read low 1.01 | S. cerevisiae deletion strains, locus YMR078C, strain ctf18, active compounds read low 1.03 | S. cerevisiae deletion strains, locus YMR125W, strain sto1, active compounds read low 1.02 | S. cerevisiae deletion strains, locus YMR129W, active compounds read low 1.02 | S. cerevisiae deletion strains, locus YMR205C, strain PFK2, active compounds read low 1.04 | S. cerevisiae deletion strains, locus YMR223W, strain ubp8, active compounds read low 1.03 | S. cerevisiae deletion strains, locus YMR231W, strain pep5, active compounds read low 1.03 | S. cerevisiae deletion strains, locus YMR263W, strain SAP30, active compounds read low 1 | S. cerevisiae deletion strains, locus YMR307W, strain GAS1, active compounds read low 1.05 | S. cerevisiae deletion strains, locus YNL067W, strain RPL9B, active compounds read low 1.01 | S. cerevisiae deletion strains, locus YNL071W, strain lat1, active compounds read low 1.02 | S. cerevisiae deletion strains, locus YNL128W, strain TEP1, active compounds read low 1.01 | S. cerevisiae deletion strains, locus YNL153C, strain GIM3, active compounds read low 0.997 | S. cerevisiae deletion strains, locus YNL183C, strain NPR1, active compounds read low 0.989 | S. cerevisiae deletion strains, locus YNL209W, strain ssb2, active compounds read low 0.985 | S. cerevisiae deletion strains, locus YNL233W, strain BNI4, active compounds read low 1.01 | S. cerevisiae deletion strains, locus YNL248C, strain rpa49, active compounds read low 1.01 | S. cerevisiae deletion strains, locus YNL250W, strain rad50, active compounds read low 1.04 | S. cerevisiae deletion strains, locus YNL271C, strain bni1, active compounds read low 1.01 | S. cerevisiae deletion strains, locus YNL298W, strain CLA4, active compounds read low 1.02 | S. cerevisiae deletion strains, locus YNL307C, strain MCK1, active compounds read low 1.03 | S. cerevisiae deletion strains, locus YNL322C, strain KRE1 (second series), active compounds read low 1.02 | S. cerevisiae deletion strains, locus YNL322C, strain KRE1, active compounds read low 1.02 | S. cerevisiae deletion strains, locus YNR049C, strain mso1, active compounds read low 1.02 | S. cerevisiae deletion strains, locus YNR052C, strain pop2, active compounds read low 1.02 | S. cerevisiae deletion strains, locus YOL006C, strain TOP1, active compounds read low 0.974 | S. cerevisiae deletion strains, locus YOL012C, strain htz1 1.18 | S. cerevisiae deletion strains, locus YOL147C, strain pex11, active compounds read low 1.01 | S. cerevisiae deletion strains, locus YOR001W, strain rrp6, active compounds read low 1.02 | S. cerevisiae deletion strains, locus YOR061W, strain CKA2, active compounds read low 1 | S. cerevisiae deletion strains, locus YOR069W, strain VPS5, active compounds read low 1.01 | S. cerevisiae deletion strains, locus YOR070C, strain gyp1, active compounds read low 1.02 | S. cerevisiae deletion strains, locus YOR080W, strain dia2, active compounds read low 1.03 | S. cerevisiae deletion strains, locus YOR083W, strain WHI5, active compounds read low 0.99 | S. cerevisiae deletion strains, locus YOR106W, strain vam3, active compounds read low 1.02 | S. cerevisiae deletion strains, locus YOR136W, strain idh2, active compounds read low 1.03 | S. cerevisiae deletion strains, locus YOR144C, strain elg1, active compounds read low 1.01 | S. cerevisiae deletion strains, locus YOR184W, strain ser1, active compounds read low 1.05 | S. cerevisiae deletion strains, locus YOR231W, strain MKK1, active compounds read low 1.07 | S. cerevisiae deletion strains, locus YOR265W, strain rbl2, active compounds read low 1.03 | S. cerevisiae deletion strains, locus YOR270C, strain vph1, active compounds read low 1.02 | S. cerevisiae deletion strains, locus YOR290C, strain snf2, active compounds read low 1.01 | S. cerevisiae deletion strains, locus YOR316C, strain cot1, active compounds read low 1.01 | S. cerevisiae deletion strains, locus YPL051W, strain arl3, active compounds read low 1.01 | S. cerevisiae deletion strains, locus YPL055C, strain LGE1, active compounds read low 0.981 | S. cerevisiae deletion strains, locus YPL078C, strain atp4, active compounds read low 1.02 | S. cerevisiae deletion strains, locus YPL106C, strain sse1, active compounds read low 1.02 | S. cerevisiae deletion strains, locus YPL240C, strain hsp82, active compounds read low 1.02 | S. cerevisiae deletion strains, locus YPL241C, strain CIN2, active compounds read low 1.01 | S. cerevisiae deletion strains, locus YPL256C, strain CLN2, active compounds read low 1.04 | S. cerevisiae deletion strains, locus YPR119W, strain clb2, active compounds read low 1.01 | S. cerevisiae deletion strains, locus YPR141C, strain kar3, active compounds read low 1.01 | S. cerevisiae deletion strains, locus YPR163C, strain tif3, active compounds read low 1.01 | S. cerevisiae deletion strains, locus YPR167C, strain met16, active compounds read low 1.02 | S. cerevisiae deletion strains, strain wtn01, active compounds read low 1.03 | S. cerevisiae strains, strain wild type, active compounds read low 1.01
